Source: the supplement of paper PMC12632987
Over roughly 4,500 sequences, “median log2 fold change of GCK-ALFA target abundance (FLAG IP / Myc IP barcode read proportion)” has its median near 0.078; the lowest 2% begin near -0.6. This is one part of a sample in which the lowest values are shown more often than they occur.

B1: GBRAP_128_3472 (protein)
chain: GVEEVRKWTKEVMEKMKTADDEEFRELATELAERLLTLPLEEVEAAVEVIKEHLPELTAEKLEILAEVLREARPQATPEKAALFADVESEALLLAEELEE
B2: GBRAP_52_5855 (protein)
chain: SKEKMRKLAEELLKLKLAGKEEELEKKVKELVATLSEEEILELLKELAELAKKANKEEAEAIAEVAELLADEAEKAGFDEDELSYELAKVYAAAYKVLQK
B3: GBRAP_35_5567 (protein)
chain: SFDETTAEMMVNTIEALTEAVEDIDPETLKTITEQITKAAKKVIEEIKDNKEALEKIKKALEKLLKALEKRGLDDPNVKAAAEAVKEAIKEAEKAIKEAE
B4: GBRAP_52_6372 (protein)
chain: REAEARAIVDELLALAEAGDEEGVEALVREVLASGDGALQAAVLREIRRRLEARDHPDPEALLRLAAIVADEVLEAEVDSPEVWAALTALAAAALALERA
B5: GBRAP_160_4778 (protein)
chain: SEKVEELKKSIEEAKEEILESIDTESPEETIIVVKGETGLILAEAYELEIDNDELEDALDEIGDELIEEMKKNKNASKEELKKIVEEYTEKALKKIEELT
B6: GBRAP_43_5750 (protein)
chain: MEEIIEGHVDFALLAAEDPNISEEQKLKIAKDTFDILADENISLPEESSKLTEALAKSLSLEQLKELLAHLKELAKKYPELKELFDKNSKIIEEAIKKLE
B7: GBRAP_80_6795 (protein)
chain: AEERLKKALEEIEKLDKELAKKVKEIVEIAREMGVSTEDLADFAEAIAELLKLDKEKARELVEELKEELEELKKEGNKAEAEAAVRVYAGEALLEVEELE
B8: GBRAP_160_4201 (protein)
chain: SEKVEKVIRLLREETERVIAEVPELSREEVANLADVEYGSVLMEAVELGIENDEILDTIADAADEIRRFLEENRDASVEEIKRGIREITERAIEEIKKIA
B9: GBRAP_160_4006 (protein)
chain: SEEAEKLIKEIKEIFEELKKDIEGLTPEERLTLAKGYAGEILQLAESSKVISDEAVDKIAEILDEFLEELEKNKNAPLEYWKKLIEETLKKIEEVIKEDS
B10: GBRAP_43_5749 (protein)
chain: DEELVAGAVEFTLLAAEDPSISPETVLRAFKATLDLIADTGVRLEEELVAAAAAVAKRLSPEQVEALIEHIKELAAASPEVKETFEAAEEVLRAELAKRR
B11: GBRAP_150_3886 (protein)
chain: DLETALTIASSALDILEATIEDGPKLLEHALKLTKALVDEVKDFSEELQKLAKEALKKIEEAIKLVKAGGKPEEIKKLLEEAAKLLEELEKLLEKKIEEE
B12: GBRAP_52_5963 (protein)
chain: MEARMEALLDELLALRRAGDEAGAEALAREIAETLDDEELRLLGDVLVARIRASDLETAELLLDLAIMLADVLEELGRDPRLASDLLGRAAAAAYALEQA
B13: GBRAP_83_6915 (protein)
chain: MKEITVAAVGDHIDEAFDAAIDLKKEGVEKIIVEAIIKPEEVPRLLEAVKRALEAGVNLELEVFLEGATEEEAEEVEKKLKEIAKEAGKEVKVTVEVIEP
B14: GBRAP_9_7146 (protein)
chain: MEEMVEKIREVMEDAFEEVREIVPEEVKPLVDELREEALKRFEEVVADKSKTKEEIREAAKELIEEFTERVSEKVSPEIAKMVEAIGLTAKLEIEEIYEE
B15: GBRAP_11_2904 (protein)
chain: KKEKLEKLAELLKKAVALLKELLAKGTDDEKLHAEALKVAEEALKLAKEVLDESDVELAEEAVELLKQAKADPANAAQYVQQALAIFSVLEGQVLLKIEE
B16: GBRAP_96_7096 (protein)
chain: MLEEAEALVRELIAALDTDPERARALAERLLEFPVEVVTEAIVRVVKDPADAAKLAELLLELGDEKAEEVLLEAAEKAPGDISKAIIDAMQAYEEAKEAA
B17: GBRAP_184_5075 (protein)
chain: SVREETIRVENVEEARAKMAALAERVRDHRGDLVVLVEMPEADLEIMRAVLEGLAAILAAGYARRVTVGFDAEVTEEQVDEAVALADRLGVNVVLPLKEE
B18: GBRAP_125_3111 (protein)
chain: DMEEVLEALAIVLRALGFDDDEIEEALELARRYGIKGTMIAVALAEGYEEVADLLEKLTEEEVKQALLETAAAIKANPELTPEEVKELLEEVLKKLLAAS
B19: GBRAP_160_4005 (protein)
chain: SAEIEALIKEIEELVKETKEWMKGLSPEERLTLARGMVGEIIQLAIDSPAVSDETEDKIAEIGDETIARLEANANASLEVWEKILDDYLEKVKELLKSDE
B20: GBRAP_11_2908 (protein)
chain: KKEKLKEAAKLAEKAAKLIEQLIKNGADDKELWAEAEKAAEELLKLAKEYLDESTVELAEYALELLKKAQADPKNAQQYLNEALATVRVILGQILLAIEE
B21: GBRAP_78_6697 (protein)
chain: EVEELLEKALELLDQALKLSKQLPEDLRNEVTYHLVEAITDLEEAIEEGADLEELKEALEHLDKAIALVKANDTPLTQPLLKLLTEAKKLLEEAIKKLEE
B22: GBRAP_125_3109 (protein)
chain: SEDELLAALRALARALGFSEEEAEEAAELARRFSLRQTLYAIFLAEGEEELADLVEQLTEEQARAALAALAAWLAAHPDATKEEVLAQARAILEAELARA
B23: GBRAP_9_7186 (protein)
chain: MQEKKEKILEEVKEELELAIEVAPEEYKELIKEKTEEVLKELEKAVKDENTTLEELLKKLEELFEKLIEIAKKNVPKETYLQIEAILGTAILSAEEIIEE
B24: GBRAP_26_5464 (protein)
chain: MEEAFREASDRVDEIAAKLSNPEAAAAVRAEADTILLELEERIEAGEDIEKAVKEAEEEFLKEAREIGKEEGLPEEEIERLEKELSEVFKELEERLKKAK
B25: GBRAP_160_4037 (protein)
chain: NEKLKKLKKFAEEVFEEAKELVEGTSVEEAAVIIDVAAGEIIMEAVELGIDDDELEDFIDEIGDEAVAYLLAHPDLSEEEIKELIEEAREKVLEKIDEAE
B26: GBRAP_160_4038 (protein)
chain: NEKLEKLAKFAEEVFKEAEELIKGTTVEEAAVIVDVATGEIIMEAVELGIDNDELEDFIDEIGDEAVAYLLAHPDLTEEEIQALVKEAKEKILKKIKEAS
B27: GBRAP_52_6009 (protein)
chain: MREELRERLEEALALVRAGRLEEARALVTELVESLDEEELELLIELLAEMAREAAPEDFDAVWTLAELVAEEMRRAGKDEVLADLLEARVAAALYEAEQR
B28: GBRAP_52_5877 (protein)
chain: MLEEAVKLLEEAVKAKKEGKEKELKEILKKIVEEFSEETILAAVKKLAEKVLTKSLEEAEAFYETVELLSDILLEAGKSEEIASLMEAIAGATLYTVEQK
B29: GBRAP_11_2629 (protein)
chain: KKEILKKKAELAKKLAEKVEKLLKEGVDNEELLKEIEKLLKEIAELTEKYGTEADKSLVEVAKELFEEAKKDKENKEKYLKELLAAAKVLEGDYLLEIEE

The binders below were run against GABARAP, O95166 (assay: median log2 fold change of GCK-ALFA target abundance (FLAG IP / Myc IP barcode read proportion) (log2 ratio); each designed protein is fused to an ALFA-tag nanobody in HEK293 cells to bring the named protein to FLAG-tagged glucokinase (GCK); Myc marks an untargeted standard; higher = target protein stabilised (more abundant)). Conditions: target protein: 3xFLAG-MCP-GCK-ALFA reporter; HEK293 landing pad (RPLP).
How it was run: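 Sequencing of reverse-transcribed, amplified circular RNA barcodes from anti-FLAG and anti-Myc immunoprecipitates provided the readout for an ALFA-nanobody-fused binder library recombined into HEK293 landing-pad cells. Those cells were induced with 2 μg mL^−1 doxycycline, transfected with a plasmid expressing a FLAG-tagged target and a Myc-tagged standard, and lysed after 48 h. Target abundance is the per-binder median log2 ratio of FLAG to Myc barcode read proportions. Only barcodes at a proportion of ≥10^−7 in both replicates and binders with ≥3 barcodes per replicate were kept, with a 10^−6 pseudocount added before the two replicates were pooled.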

GABARAP, O95166, sequence (O95166 whole entry, the tested form may be a part): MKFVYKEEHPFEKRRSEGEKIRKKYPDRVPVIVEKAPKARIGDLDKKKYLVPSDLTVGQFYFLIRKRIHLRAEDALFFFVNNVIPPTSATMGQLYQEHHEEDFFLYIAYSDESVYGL

| Binder | median log2 fold change |
| --- | --- |
| B1 | 0.00124 |
| B2 | -0.0898 |
| B3 | 0.378 |
| B4 | -0.638 |
| B5 | 0.139 |
| B6 | 0.475 |
| B7 | 0.0713 |
| B8 | -0.204 |
| B9 | -0.00151 |
| B10 | 0.142 |
| B11 | 0.00752 |
| B12 | -0.635 |
| B13 | 0.19 |
| B14 | 0.209 |
| B15 | 0.354 |
| B16 | 0.123 |
| B17 | 0.0908 |
| B18 | -0.903 |
| B19 | 0.201 |
| B20 | 0.209 |
| B21 | 0.0855 |
| B22 | -0.77 |
| B23 | -0.362 |
| B24 | 0.274 |
| B25 | -0.581 |
| B26 | -0.621 |
| B27 | -0.0383 |
| B28 | 0.168 |
| B29 | 0.182 |
